# Test results reported in PubChem BioAssay (EPA / NIEHS).
# Results filed as inconclusive are left out. Calls of active or inactive are those of the source. How the source made its calls: active means hit-call score of the fitted dose curve at least 0.9, where 1 is the maximum; inconclusive means response in the unintended direction; inactive means score below 0.9.
# Experiment: Tanguay_ZF_120hpf_PE_legacy: (Legacy) Oregon State University Tanguay Lab 120 Hour Post-fertilization zebrafish Assay for Pericardial Edema (AID 2283640);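 on AC50: potency for increased incidence of pericardial edema versus DMSO baseline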
# Protocol: Tanguay_ZF_120hpf_legacy is a whole embryo, multiplexed endpoint assay using zebrafish larvae exposed for 120 hours post fertilization on a 96-well plate.Tanguay_ZF_120hpf_PE_legacy is one of one assay component(s) measured or calculated from the Tanguay_ZF_120hpf_legacy assay. It is designed to make measurements of zebrafish development as detected with brightfield microscopy of developing zebrafish embryos.Data from the assay component Tanguay_ZF_120hpf_PE_legacy was analyzed into 1 assay endpoints. This assay endpoint, Tanguay_ZF_120hpf_PE_legacy, was analyzed in the positive analysis fitting direction relative to DMSO as the negative control and baseline of activity. Using a type of morphology reporter, gain-of-signal activity can be used to understand changes in developmentals as they relate to the whole embryo. To generalize the intended target to other relatable targets, this assay endpoint is annotated to the zebrafish development intended target family, where the subfamily is embryonic morphogenesis.
# Zebrafish husbandry: Tropical 5D wild-type adult zebrafish were housed in at an approximate density of 1000 per 100 gallon tank at the Sinnhuber Aquatic Research Laboratory, Oregon State University, Corvallis, OR. Each tank was kept at standard laboratory conditions of 28C on a 14-h light/10-h dark photoperiod in fish water consisting of reverse osmosis water supplemented with a commercially available salt (Instant Ocean). Spawning funnels were placed into the tanks the night prior, and embryos were collected and staged. […] Ten microliters of each row of dilution plate 2 was added to 2 exposure plates. The final DMSO concentration used was 0.64% (vol/vol). Thirty-two embryos were also exposed to 5uM trimethyltin chloride (positive control). Plates were sealed to prevent evaporation and foil covered to reduce light exposure and kept in a 28C incubator. Embryos were statically exposed until 120 hpf. At 24 hpf, embryos were assessed for photomotor response using a custom photomotor response analysis tool (PRAT) and for developmental toxicity endpoints (MO24: mortality at 24 hpf, DP: developmental progression, SM: spontaneous movement, and NC: notochord distortion). At 120 hpf, locomotor activity was measured using Viewpoint Zebralab and assessed for 18 endpoints. Zebrafish acquisition and analysis program (ZAAP), a custom program designed to inventory, acquire, and manage zebrafish data, was used to collect developmental endpoints as either present or absent (i.e., binary responses were recorded). If mortality occurred for an embryo (at either 24 or 120 hpf), the non-mortality endpoints were not measured.
Compound,outcome,AC50
CC(C)(C)c1ccccc1,inactive,
O=C1c2c(O)cccc2Cc2cccc(O)c21,inactive,
O=Cc1ccccc1C=O,inactive,
O=C(NS(=O)(=O)/C=C/c1cccs1)c1ccc(F)cc1Br,inactive,
COC(=O)[C@H]1[C@H]2C[C@@H]3c4[nH]c5cc(OC)ccc5c4CCN3C[C@H]2C[C@@H](OC(=O)c2cc(OC)c(OC)c(OC)c2)[C@@H]1OC,inactive,
CCCCCCCC(=O)OC,inactive,
O=C(O)CC(O)(CC(=O)O)C(=O)O,inactive,
CC1=C(C)S(=O)(=O)CCS1(=O)=O,inactive,
O=C1CCCCC1,inactive,
NC=O,inactive,
Nc1nc(Cl)nc2c1ncn2[C@H]1C[C@H](O)[C@@H](CO)O1,inactive,
O=C(O)CN(CC(=O)O)CC(=O)O,inactive,
O=C(Oc1ccccc1)c1cccc(C(=O)Oc2ccccc2)c1,inactive,
CC(C)(O)c1ccc(CNC(=O)c2cccnc2Oc2ccc(F)cc2)cc1,inactive,
CC(C)OC(=O)C(C)(C)Oc1ccc(C(=O)c2ccc(Cl)cc2)cc1,inactive,
Oc1ccccc1O,inactive,
CCCC[C@H]1CN(CC2CCOCC2)C(=O)OC12CCN(C1(C)CCN(C(=O)c3c(C)ncnc3C)CC1)CC2,inactive,
CS(=O)(=O)c1ccc([C@@H](C[C@H]2CCC(=O)C2)C(=O)Nc2cnccn2)cc1Cl,inactive,
c1ccc2occc2c1,inactive,
OCC(O)CO,inactive,

Compound,outcome,AC50
CC(=O)O[C@]1(C(C)=O)CC[C@H]2[C@@H]3C=C(Cl)C4=CC(=O)[C@@H]5C[C@@H]5[C@]4(C)[C@H]3CC[C@@]21C,inactive,
CCCCCCC(C=O)=Cc1ccccc1,inactive,
CSc1ccc(Oc2ccc(S(N)(=O)=O)cc2CN(C)C)cc1C,inactive,
COc1ccc(OC(F)(F)F)cc1CN[C@H]1CCCN[C@H]1c1ccccc1,inactive,
C/C=C/c1ccc(OC)cc1,inactive,
CCCCCCCCCCCCCCOS(=O)(=O)O,,27.7 µM (active)
CCCCOC(=O)CCCCC(=O)OCCCC,inactive,
CCN(CC)CCOc1ccc(C(=C(Cl)c2ccccc2)c2ccccc2)cc1,inactive,
CC(C)c1cccc(C(C)C)c1,inactive,
O=[Si]=O,inactive,
O=NO,inactive,
NCCOCCOCCN,inactive,
Nc1nc(=S)c2[nH]cnc2[nH]1,inactive,
Cc1cc(SC2=C(O)C[C@@](CCc3ccc(N)cc3)(C(C)C)OC2=O)c(C(C)(C)C)cc1CO,inactive,
CO[C@@H]1COCC[C@@H]1N[C@@H]1CC[C@@](C(=O)N2CCc3ncc(C(F)(F)F)cc3C2)(C(C)C)C1,inactive,
CCCCC(CC)CO (stereo not given),inactive,
CC(C)NCC(O)c1ccc(O)c(O)c1 (stereo not given),inactive,
CCCCCCCCCC[N+](C)(C)[O-],inactive,
NC(=Nc1ccccc1)Nc1ccccc1,inactive,
O=C(O)c1cccnc1,inactive,
